Experimental findings from PubChem BioAssay AID588790 (National Center for Advancing Translational Sciences (NCATS), 2011) are described below.

Hit rate of the full screen: of about 1,200 compounds, about 85 (7%) were called active. Entries that show only a call come without a potency. The call rests on the fitted dose curve. This excerpt belongs to a sample that is enriched for actives.
Potency means the concentration at half of the fitted maximal effect.

Chain of Beta-2 adrenergic receptor (Homo sapiens) (P07550 whole entry, looked up): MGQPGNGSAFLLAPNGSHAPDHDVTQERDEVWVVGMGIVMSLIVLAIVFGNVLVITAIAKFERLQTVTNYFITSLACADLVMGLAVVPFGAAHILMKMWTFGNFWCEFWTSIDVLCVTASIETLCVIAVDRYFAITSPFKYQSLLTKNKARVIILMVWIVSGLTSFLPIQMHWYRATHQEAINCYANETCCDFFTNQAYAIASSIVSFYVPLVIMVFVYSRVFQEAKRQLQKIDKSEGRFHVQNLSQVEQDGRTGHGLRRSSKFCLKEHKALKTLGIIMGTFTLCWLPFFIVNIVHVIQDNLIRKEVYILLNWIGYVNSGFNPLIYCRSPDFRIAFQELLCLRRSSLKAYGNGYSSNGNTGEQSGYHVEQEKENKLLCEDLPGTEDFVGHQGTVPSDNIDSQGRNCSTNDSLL

In this assay the target is Beta-2 adrenergic receptor (Homo sapiens) (UniProt P07550). In words: qHTS assay of beta-arrestin-biased ligands of beta2-adrenergic receptor: Hit Validation with GloSensor. The note with it: W9-Glo22F cells, GloSensor cAMP luminescence, beta2AR agonism; activation: at 46.1 µM (top of the series). An outline of the steps:
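W9-Glo22F cells plated and incubated overnight at 37 deg C, 5% CO2, then compounds pinned in. GloSensor reagent added, 10 min at room temperature, luminescence read.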
In general terms: qHTS replaces the single test concentration by a dilution series.
As for `S=c1[nH]c2cc(-c3ccccc3)ccc2o1`, the Potency result was “inactive”.

Take `Cc1ccnc(NC(=O)c2c(-c3ccccc3Cl)noc2C)c1`: the Potency result is “inactive”.

Take `CC(/C=C/c1ccccc1)=N\NC(N)=S`: the Potency result was “inactive”.

With `O=C(CSCC(=O)Nc1cccc([N+](=O)[O-])c1)Nc1ccccc1`, the Potency result was “inactive”.

Take `O=C(Nc1ccccc1)N1CCCC(c2nc(-c3cccs3)no2)C1` (centres undefined): the Potency result is “inactive”.

With `NC(=S)N/N=C1\CCOc2ccc(F)cc21`, the Potency result was “inactive”.

Turning to `NC(=S)NN=C(c1ccccc1)c1ccccc1`, the Potency result was “inactive”.

Regarding `COc1cccc(N2CCN(C(=O)/C=C/c3ccco3)CC2)c1`, the Potency result was “inactive”.

For `CN(C(=O)CSc1ccncc1)C1CCCN(Cc2ccccc2F)C1` (centres undefined), the Potency result is “inactive”.

As for `O=C(/C=C/c1ccccc1)Oc1cccc2cccnc12`, the Potency result is “inactive”.

With `CCOc1ccc(/C(CCC(=O)O)=N/NC(=S)NC(C)C)cc1`, the Potency entry is “inactive”.

Regarding `O=C(O)CC1S/C(=N/N=C2CCCCC2)N(c2ccccc2)C1=O` (centres undefined), the Potency entry is “inactive”.

Take `CCOC(=O)c1c(C)nc2c(c1-c1ccccc1)C(=O)CC(C)(C)C2`: the Potency result is “inactive”.

With `O=C(NCCOc1cccnc1)C1CCC(=O)N(Cc2ccccc2F)C1` (centres undefined), the Potency was 9.2 µM (active).

For `COc1ccc(/C(C)=N/NC(=S)NCCc2ccccc2)c(O)c1`, the Potency result is “inactive”.

On to `O=C(Cn1c(=O)c2sccc2n(Cc2cccc([N+](=O)[O-])c2)c1=O)NCCc1ccccc1`, for which the Potency entry was “inactive”.

Take `CCNC(=S)N/N=C/c1ccco1`: the Potency entry was “inactive”.

Regarding `NC(=S)n1[nH]c(-c2ccc([N+](=O)[O-])cc2)c(N=Nc2ccc(Cl)cc2)c1=O`, the Potency result was “inactive”.

With `NC(=S)NN=C(Cc1ccccc1)Cc1ccccc1`, the Potency was 32.6 µM (active).

As to `COc1cccc(OCC(=O)Nc2c3c(nn2-c2ccc(F)cc2)CS(=O)(=O)C3)c1`, the Potency entry was “inactive”.

On to `CCc1cc2c(=O)[nH]c(-c3ccccn3)nc2s1`, for which the Potency result is “inactive”.

As for `Fc1ccccc1/C=N/n1cc(-c2ccccc2)[nH]c1=S`, the Potency result is “inactive”.

On to `C/C(CCC1CC(C)(C)OC1=O)=N\NC(N)=S` (centres undefined), for which the Potency result is “inactive”.

With `Clc1ccccc1C1Nc2cccc3cccc(c23)N1`, the Potency result was “inactive”.

Turning to `Clc1ccc(OCc2nc(-c3ccccn3)n[nH]2)cc1`, the Potency entry is “inactive”.

Consider `CC(CCc1ccccc1)NCC(O)c1cccc([N+](=O)[O-])c1` (centres undefined), for which the Potency was 0.0206 µM (active).

On to `NC(=S)N=Nc1c(O)n(CCCl)c2ccc(Cl)cc12`, for which the Potency is 32.6 µM (active).

`C=CCNC(=S)N/N=C(\C)c1cccnc1`: the Potency result is “inactive”.

Regarding `CC(c1ccccc1)n1c(-c2ccc(C(C)(C)C)cc2)n[nH]c1=S` (centres undefined), the Potency entry is “inactive”.

Regarding `CCC(Sc1nc(C)cc(=O)[nH]1)C(=O)Nc1nc2c(s1)CCCC2` (centres undefined), the Potency result is “inactive”.

Regarding `CC1CCN(c2c(NCc3ccc(C(=O)NCCc4ccc(Cl)cc4)cc3)c(=O)c2=O)CC1`, the Potency result was “inactive”.

In the case of `CCC(NC(C)C)C(O)c1ccc(O)c2[nH]c(=O)ccc12` (centres undefined), the Potency is 0.0058 µM (active).

With `C/C(=N\NC(=S)NC1CCCCC1)c1ccc(C)o1`, the Potency result was “inactive”.

On to `S=C(NN=C1CCN(Cc2ccccc2)CC1)NC1CCCCC1`, for which the Potency result is “inactive”.

Take `C=CCNC(=S)N/N=C(\C)c1cccc(NC(C)=O)c1`: the Potency was 23.1 µM (active).

Regarding `CCC1CCCCN1CC(=O)Nc1cc(C)nn1-c1nc(C)cc(C)n1` (centres undefined), the Potency is 7.31 µM (active).

`Cc1nc2ccccc2c(=O)n1N`: the Potency result is “inactive”.

In the case of `COc1cccc(/C=N/Nc2nc(-c3cccnc3)nc3ccccc23)c1`, the Potency entry is “inactive”.

With `O=C1C=CC(O)(c2cc(=O)c3c(O)cc(O)cc3o2)C=C1`, the Potency result is “inactive”.
